Reference: PubChem BioAssay (NCI)
The panel holds about 83,000 compounds, 20% with a hit somewhere; the sample as a whole holds those more often.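 96-well plates, one dose, 48 hours. Percent growth reported; active if below 10.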 The source made the active and inactive calls.

system: NCI-H23 lung; experiment: NCI-60 one-dose screen, 48 h (100 = growth as untreated, 0 = no growth, -100 = all killed); conditions: 10 µM unless noted
Method: Growth inhibition of the NCI-H23 human Non-Small Cell Lung tumor cell line is measured as a screen for anti-cancer activity. Cells are grown in 96 well plates and exposed to the test compound for 48 hours. Compounds are tested at a single concentration, which is 10^-5 M for most compounds. The reported endpoint is percent growth (GI% or GIPRCNT), where numbers from 0 - 100% represent growth inhibition, and numbers from -100% - 0 represent cell death. For example, a value of 40 represents 60% growth inhibition. A value of 0 means no net growth occurred over the course of the experiment. A value of -40 indicates 40% of cells at the beginning of the experiment died by the end of the experiment. A value of -100 means all cells are dead at the end of the experiment.
NCI-60 Human Tumor Cell Lines Screen was performed using the standard one-dose NCI protocol, which is described in more detail at https://dtp.cancer.gov/discovery_development/nci-60/default.htm.
Compounds with GIPRCNT values below 10 were considered active. Activity score was based on GIPRCNT using the following formula: […]
Score is 0 for GIPRCNT values of 100 or above, 50 for GIPRCNT values of 0, and 100 for GIPRCNT values of -100.

SMILES	growth
COc1cc2nccc(Oc3ccc(NC(=O)C4(C(=O)Nc5ccc(F)cc5)CC4)cc3)c2cc1Oc1ccc(N)cn1	49.3% (inactive)
C=CCN(CCOC(=O)c1ccc([N+](=O)[O-])cc1)CCOC(=O)c1ccc([N+](=O)[O-])cc1	106% (inactive)
COc1ccc(/C=C2\Cc3c(Br)cccc3C2=O)c(OC)c1	66% (inactive)
CCOC(=O)C1=C(C)NC(SCc2nnc(-c3ccc(Cl)cc3)o2)=NC1c1ccc(Br)cc1 (stereo not given)	75.7% (inactive)
COc1ccc(/C=C(/C(=O)N2CCN(c3ccccc3)CC2)c2cc(OC)c(OC)c(OC)c2)cc1N	39.4% (inactive)
Clc1cc(Br)ccc1-c1ccc(CNCC2CCNCC2)o1	69.6% (inactive)
COc1ccc(/C(=C\c2cc(OC)c(OC)c(OC)c2)C(=O)N2CCCNCC2)cc1	104% (inactive)
COc1ccc(/C(=C\c2cc(OC)c(OC)c(OC)c2)C(=O)N2CCN(c3ccccc3)CC2)cc1O	99.2% (inactive)
FC(F)(F)C1=NNC(c2ccc3ccccc3c2)=NN1	94.2% (inactive)
COc1ccc(-c2cn(-c3cccc(C(=O)/C=C/c4ccc(O)c(OC)c4)c3)c(=O)[nH]2)cc1	62.5% (inactive)
O=c1[nH]c2ccccc2n2cc3cccnc3c12	77.5% (inactive)
Cn1nc(C(F)(F)F)cc1-c1c[nH]c(OCc2ccc(Cl)cc2)c(-c2ccc(Cl)c(C(F)(F)F)c2)c1=O	3.29% (active)
CC1C2CCC(C2)C1COCCOCCO (stereo not given)	107% (inactive)
CCOc1c(C#N)c2c(N)ncnc2n1C1OC(CO)C(O)C1O (stereo not given)	50.6% (inactive)
CC(C)N=C1CCCC1C(=S)SSC(=S)C1CCCC1=NC(C)C (stereo not given)	75.5% (inactive)
CC[C@H](Nc1nc(N)nc(C2CC2)c1C#N)c1nc2cccc(NCc3ccc(C(=O)NO)cc3)c2c(=O)n1-c1ccccc1	-14.8% (active)
Cc1cc(C)c2c(n1)sc1c(Nc3ccc(O)cc3)ncnc12	9.96% (active)
COc1ccc(NC(=O)c2ccc(C(F)(F)F)nc2Nc2ccc(Cl)cc2C)cc1Cl	3.83% (active)
CC[C@H](Nc1nc(N)nc(N)c1Cl)c1nc2cccc(NCc3ccc(C(=O)NO)cc3)c2c(=O)n1-c1ccccc1	-71.6% (active)
COc1c(B(O)O)cccc1-c1nc2ccc3[nH]ncc3c2c2c1CCCC2	15.5% (inactive)

SMILES	growth
COc1ccc(C2C3=C(COC3=O)N(CCO)c3cc(OC)c(OC)cc32)cc1 (stereo not given)	106% (inactive)
CCCCn1cnc(-c2cc(-c3ccccc3)cc(C(F)(F)F)c2)n1	98.1% (inactive)
CC(C)NCCCCCNc1cc(O)cc2cccnc12	45.7% (inactive)
Cc1cc(C)cc(CCCCCCCCCCCCCCCCCC(=O)O)c1	104% (inactive)
C[C@@H]1C[C@H](N)C[C@H](c2ccncc2NC(=O)c2ccc(F)c(-c3c(F)cccc3F)n2)C1	73.3% (inactive)
CN(CCO)c1ccc(N2Cc3ccccc3OC3=C2C(=O)c2c(O)ccc(O)c2C3=O)cn1	-66.5% (active)
CN1CCN(Cc2ccc(NC(=O)c3cncc(C#Cc4cnc5cccnn45)c3)cc2C(F)(F)F)CC1	-7.84% (active)
CC(COC(=O)c1ccccc1)N1CC2CCC(C1)O2 (stereo not given)	107% (inactive)
CO[C@@]12[C@@H]3NC3CN1C1=C(C(=O)C(N)=C(C)C1=O)[C@@H]2COC(N)=O (stereo not given in full)	-3.61% (active)
CCOC(=O)NNc1cccc(Cl)c1	93.8% (inactive)
CCCCCCCCCCC(C(O)c1ccccc1)N1CCCCC1 (stereo not given)	49.6% (inactive)
Nc1nc(N)c2cc(Sc3ccc(Cl)cc3)ccc2n1	33.6% (inactive)
COc1cc(/C=C/C(=O)c2ccc(NC(=O)CSc3nnc(-c4ccc(Cl)cc4)n3-c3ccccc3)cc2)cc(OC)c1OC	55.9% (inactive)
COc1ccc(/C=C2\CCCC3=C2N=C2SC(C)=NN2C3c2ccc(OC)c(OC)c2)cc1OC (stereo not given)	35.5% (inactive)
COc1cc(-c2nc(-c3nc4cc(C(=O)c5ccccc5)ccc4[nH]3)cc3c2[nH]c2ccccc23)cc(OC)c1OC	104% (inactive)
Cc1cc(N=Nc2ccc(-c3ccc(N=Nc4ccc(O)c(C(=O)O)c4)cc3)cc2)c(N)c(N=Nc2ccc(C(=O)O)cc2)c1N	93.4% (inactive)
COc1ccc(/C=C/C(=O)c2ccc(NC(=O)CSc3nnc(-c4ccc(Cl)cc4)n3-c3ccccc3)cc2)cc1	92.4% (inactive)
COc1ccc2[nH]c(C(=O)OCc3ccc4c(Br)cc(Br)c(O)c4n3)cc2c1	-62.4% (active)
NNC(=O)Cc1ccccc1	93.2% (inactive)
CCN(CC)CCNc1c(C)cc(CO)c(Cl)c1C	102% (inactive)
